# Bioassay records: PubChem, several laboratories
# CYP2C9 inhib: blocks human cytochrome P450 2C9. AID 777. inhibition, % at 5 µM. P11712. CYP2C9 Supersomes, luciferin-H conversion, luminescence. 96,000 tested, 20% active;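 active = blocking of liver enzyme CYP2C9 beyond about 50% at 5 µM, limit read from the data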
# Target sequence (P11712 whole entry, looked up): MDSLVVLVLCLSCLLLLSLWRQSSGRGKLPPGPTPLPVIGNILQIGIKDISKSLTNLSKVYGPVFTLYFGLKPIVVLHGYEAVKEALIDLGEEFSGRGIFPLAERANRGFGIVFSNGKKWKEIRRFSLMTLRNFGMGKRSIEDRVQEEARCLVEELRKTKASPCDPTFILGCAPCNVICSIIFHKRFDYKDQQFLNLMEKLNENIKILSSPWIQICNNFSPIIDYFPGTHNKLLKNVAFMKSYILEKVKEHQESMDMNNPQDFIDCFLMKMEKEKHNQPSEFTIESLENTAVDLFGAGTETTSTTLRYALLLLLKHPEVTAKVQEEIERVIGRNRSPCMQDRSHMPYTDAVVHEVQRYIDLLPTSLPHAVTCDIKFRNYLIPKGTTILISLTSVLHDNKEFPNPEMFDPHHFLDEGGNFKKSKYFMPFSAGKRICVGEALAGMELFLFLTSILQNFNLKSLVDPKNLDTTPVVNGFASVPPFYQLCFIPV
# Cav3 T inh: blocks human Cav3.2 T-type calcium channel | Cav3.2-expressing cells, Fluo-4 calcium fluorescence FDSS; active compounds read low | B-score at 10 µM | 100,000 tested, 4% active;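 active = single-dose well whose peak fluorescence ratio is a statistical outlier from its plate by either plate-standardised score or position-corrected B-score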
# CYP2C9 act: CYP2C9 (human) activation | AID 1024 | P11712 | recombinant CYP2C9, luciferin-H conversion, luminescence; active compounds read high; factor 1 = untreated enzyme, 0 = blocked | 96,000 tested, 1.4% active | activation factor at 5 µM;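 active = activation factor of 2 or more for CYP2C9 at a 5 µM dose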;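 also: 0 = sulfaphenazole-blocked wells and 1 = vehicle-only wells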
# CYP2C19 activ: activators of human cytochrome P450 2C19. recombinant CYP2C19, luciferin-H EGE luminescence; active compounds read high; 0 = fully inhibited enzyme, 1 = untreated enzyme. activation factor at 5 µM. 96,000 tested, under 10 active;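 active = activation factor of at least 2 at 5 µM in the primary screen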;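 also: 0 = wells with 2.5 mM tranylcypromine and 1 = vehicle-only wells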
# CYP2C19 inhib: blocks human cytochrome P450 2C19 | P33261 | CYP2C19 Supersomes, luciferin-H EGE luminescence, 30 min | inhibition, % at 5 µM | 96,000 tested, 21% active;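 active = CYP2C19 inhibition above a set limit at 5 µM in the primary screen, cut at about 50% in these data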;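 also: plate controls were negative control wells for no effect and 2.5 mM tranylcypromine positive control for full effect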
# * = called active by the depositor; . = not tested or not shown. The list is not random: actives were taken first. Their share in the collection is about 27%.
SMILES,CYP2C9 inhib,Cav3 T inh,CYP2C9 act,CYP2C19 activ,CYP2C19 inhib
Cc1cc(=O)n2[nH]c(=O)c(N=Nc3ccccc3)c2[nH]1,-9.5,0.484,1.1,1,-3.2
COc1cccc(-c2nnc(NC(=O)c3ccc(S(=O)(=O)N4CC(C)OC(C)C4)cc3)o2)c1 (stereo unspecified),-17.8,.,1.2,0.9,7.6
N#CCCCSc1nnc(CSc2nc3ccccc3s2)n1-c1ccccc1,46.5,-4.01,0.5,0.6,37.5
Cc1ccc(Cn2c(C(C)Nc3nc(-c4ccc(Cl)cc4)cs3)nc3cc(C(=O)NCCCO)ccc32)cc1 (stereo unspecified),.,-0.00651,.,.,.
Cc1ccc(Nc2nc(-c3ccc(S(=O)(=O)N4CCCC4)cc3)cs2)cc1C,53.6*,0.339,0.5,1.1,-11.7
NC(=O)C1(N2CCCCC2)CCN(c2nc(-c3ccccc3)cs2)CC1,88.0*,-0.32,0.1,0,95.1*
COC(=O)c1[nH]c2c(c1C)C(=O)CC(c1cc(OC)ccc1OC)C2 (stereo unspecified),30.3,-1.31,0.7,0.9,5.2
Cc1ccccc1OCC(O)Cn1c(=N)n(CCN2CCOCC2)c2ccccc21 (stereo unspecified),57.2*,-2.57,0.4,1,1.3
Cc1cc(C)c(S(C)(=O)=O)c(Sc2ccc(Cl)cc2)n1,65.3*,-0.134,0.3,0.5,45.4
CCOC(=O)c1sc(NC(=O)/C=C/c2cnn(C)c2C)c(C(=O)OC(C)C)c1C,24.8,-0.108,0.8,1,-2.4
O=C(O)CN1C(=O)CSc2ccccc21,16.1,0.423,0.8,1,-1.3
COc1ccc(C(=O)Nc2ccc(-c3ccc(C)o3)cc2)cc1S(=O)(=O)N1CCOCC1,35.2,0.346,0.6,0.7,29.7
NC(=O)SCC(=O)Nc1cccc(Cl)c1,18.5,-5.41*,0.8,0.6,42.7
Nc1ccc(Cl)cc1/C(=N/O)c1ccccc1,55.9*,-1.11,0.4,0.2,77.9*
COCc1cc(=O)n2[nH]c(-c3ccsc3-n3c(C)ccc3C)cc2n1,31.2,1.13,0.7,0.9,13.4
O=C(CSc1nc(N2CCCCC2)nc(N2CCCCC2)n1)c1ccccc1,78.8*,-4.22*,0.2,0.5,47.4
Cc1ccc(S(=O)(=O)N2CCN(S(=O)(=O)c3ccc(C)cc3)C3OCCOC32)cc1 (stereo unspecified),-1.6,0.379,1,1.1,-14.1
CCOC(=O)N1CCN(S(=O)(=O)c2cccs2)CC1,24.2,0.08,0.8,0.4,56.9*
CCn1cc(C(=O)N2CCc3ccccc32)c(=O)c2cc(S(=O)(=O)N3CCOCC3)ccc21,15.7,.,0.8,0.9,7.8
CC(C)CNc1nnnc2c1sc1nc(N3CCOCC3)c3c(c12)CC(C)(C)SC3,80.6*,-1.04,0.2,0.7,33.9
Cc1nc(N2CCOCC2)c(C#N)c2c1COC(C)(C)C2,.,-0.0209,.,.,.
COc1cc(NC(=S)Nc2cccc(Cl)c2Cl)c(OC)cc1Cl,-5.9,0.06,1.1,0.9,8.6
COC(=O)c1ccc(CSc2nc3c(cnn3-c3ccc(C)c(C)c3)c(=O)[nH]2)o1,.,0.248,.,.,.
COC(=O)C(CC(C)C)NC(=O)c1ccc(F)cc1 (stereo unspecified),2.7,0.161,1,0.8,15.3
Cc1cccc(-n2nc3c(c2NC(=O)CCC2CCCCC2)CS(=O)C3)c1C (stereo unspecified),.,-1.29,.,.,.
SMILES,CYP2C9 inhib,Cav3 T inh,CYP2C9 act,CYP2C19 activ,CYP2C19 inhib
CCSc1ccccc1C(=O)NCc1ccco1,-10.9,0.00698,1.1,0.9,7.1
O=C(NC1CCN(C(=S)NCc2ccco2)CC1)NC12CC3CC(CC(C3)C1)C2,2.1,-3.8*,1,0.8,17.7
COC(=O)c1c(-n2c(C)cc(C=O)c2C)sc2c1CCCC2,.,-2.46,.,.,.
Cn1nc(-c2ccccc2F)c2cc(C(=O)Nc3ccc4c(c3)OCCO4)sc21,81.1*,-0.245,0.2,0.6,42.2
Cc1nc2ccccc2n1C1CC(=O)N(N(C)C)C1=O (stereo unspecified),8.9,-1.75,0.9,1,-2.4
CC(C)C(NC(=O)CSc1ccc(Cl)cc1)C(C)C,65.9*,-0.649,0.3,0,100.0*
COc1cc(-c2ccc3oc(-c4ccsc4)c(C#CC4(O)CCCCC4)c3c2)cc(OC)c1OC,.,-0.122,.,.,.
C=CCn1c(SCC(=O)Nc2sc3c(c2C#N)CCC3)nnc1C1COc2ccccc2O1 (stereo unspecified),66.4*,-2.75,0.3,0.9,7.0
c1cc(CN2CCCCC2)cc(OCCCNc2nc3ccccc3s2)c1,.,-4.34*,.,.,.
CC(=O)N1CCc2cc(S(=O)(=O)NCCCN3CCN(Cc4ccccc4)CC3)ccc21,49.5,.,0.5,0.5,52.5*
CCOC(=O)c1ccccc1NC(=O)Cn1c(-c2nonc2N)nc2ccccc21,92.1*,-4.43,0.1,0.2,75.9*
